Screens: PubChem BioAssay, PCMD
In the library only some 0.33% were active in any assay of this set; here they are far more common.
FXIIa inh: inhibitors of human coagulation factor XIIa; P00748; purified human FXIIa, AMC substrate fluorescence, 2 h; inhibition, % at 10 µM; 33,000 tested, 0.2% active; in the data active = inhibition above about 30%;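 also: 0% = enzyme with vehicle only and 100% = no enzyme blank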
Target sequence (P00748 20-372 limits assumed): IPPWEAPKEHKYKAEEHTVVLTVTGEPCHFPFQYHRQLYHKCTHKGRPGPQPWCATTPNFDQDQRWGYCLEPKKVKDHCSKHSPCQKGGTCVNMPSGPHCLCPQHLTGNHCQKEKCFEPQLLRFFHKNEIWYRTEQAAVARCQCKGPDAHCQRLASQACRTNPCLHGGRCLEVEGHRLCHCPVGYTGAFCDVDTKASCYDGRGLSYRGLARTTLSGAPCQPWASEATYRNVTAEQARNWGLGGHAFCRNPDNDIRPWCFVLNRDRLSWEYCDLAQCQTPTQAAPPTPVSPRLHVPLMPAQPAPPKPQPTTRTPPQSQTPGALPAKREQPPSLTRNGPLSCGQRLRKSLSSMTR
Target sequence (P00748 373-615 limits assumed): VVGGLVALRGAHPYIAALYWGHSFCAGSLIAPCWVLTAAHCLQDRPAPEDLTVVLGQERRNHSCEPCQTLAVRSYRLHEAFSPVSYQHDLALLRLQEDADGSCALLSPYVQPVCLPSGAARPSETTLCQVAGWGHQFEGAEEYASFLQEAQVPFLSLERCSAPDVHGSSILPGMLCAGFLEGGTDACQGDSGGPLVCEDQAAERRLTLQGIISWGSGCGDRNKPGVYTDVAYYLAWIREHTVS
FXIa single inh: inhibitors of human coagulation factor XIa; P03951; purified human FXIa, fluorogenic AMC substrate cleavage; inhibition, % at 10 µM; 33,000 tested, 0.3% active; AID 687;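 active = inhibition above 40% in the primary screen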;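 also: 0% = enzyme without compound and 100% = blank wells lacking enzyme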
The depositor's hits bear a star.

SMILES	FXIIa inh	FXIa single inh
O=C(NC(C(=O)c1ccccc1)n1c(=O)cc[nH]c1=S)c1ccccc1 (stereo not drawn)	4	48*
CCc1cccc(NC(=O)c2snc3c(=O)[nH]cnc23)c1	5	0
O=C(Nc1ccc2nc(-c3ccccn3)[nH]c2c1)C1CCCCC1	3	0
Cc1cc(=O)n(CNC(=O)c2ccccc2)c(=S)[nH]1	-12	15
Cc1ccc(C(=O)n2nnc3ccccc32)cc1	68*	97*
O=C(OC(C(=O)NC1CCCC1)c1ccncc1)C1=Cc2ccccc2OC1 (stereo not drawn)	10	3
CN(C)c1ccnc(N(Cc2ccccc2)Cc2ccccc2)c1C#N	8	-3
Cc1cc(OC(=O)c2ccco2)c2c(C)cc(=O)oc2c1	31*	44*
Clc1ccccc1C(c1nnnn1Cc1ccco1)N1CCN(Cc2ccco2)CC1 (stereo not drawn)	4	-2
CCC(C)(C)n1nnnc1C(C(C)C)N1CCSCC1 (stereo not drawn)	-7	3
Cc1cc(C)c(NC(=O)C2CCN(c3cnccn3)CC2)c(C)c1	5	0
COc1ccc(CCNC(=O)COC(=O)c2cnc(C)cn2)cc1	5	-1
Cc1cc(Nc2ccccc2)n(CCO)n1	8	-1
Cc1ccc(CNC(=O)C2CCC(=O)N2CCc2ccccc2)cc1 (stereo not drawn)	9	7
Cc1cnc(C(=O)OCC(=O)NCc2ccccc2)cn1	3	41*
O=C(Nc1ccccc1C(=O)N1CCOCC1)c1ccc(F)cc1	5	47*
Cc1c(O)ccc(C(=O)CN2C(=O)c3ccccc3C2=O)c1O	6	59*
O=C(Oc1ccc2c(=O)c(Cl)coc2c1)c1cccnc1	29	59*
O=C(CCn1c(=O)c2ccccc2n(Cc2ccccc2)c1=O)NCc1ccc2c(c1)OCO2	1	8
COc1ccc(OC)c(S(=O)(=O)N2c3cc(F)ccc3CCC2C)c1 (stereo not drawn)	5	7
O=C(c1ccccn1)N(Cc1ccco1)C1(C(=O)NC2CCCC2)CCCCC1	-13	24
CCC(C)(C(=O)NC1CCCCC1)N(Cc1ccco1)C(=O)c1ccccn1 (stereo not drawn)	-11	25
C=CCn1c(=O)c2c(nc(Br)n2Cc2ccccc2Cl)n(C)c1=O	3	46*
O=C1N=C(c2ccccc2)S/C1=C\c1cccs1	46*	38
CCCC(=O)N(CCc1ccc(OC)cc1)Cc1nc2ccccc2c(=O)[nH]1	13	2
CN(C)CCNC(=O)C12CC3(C)CC(C)(CC(C)(C3)C1)C2	5	-5
